# Screens (PubChem BioAssay)
# PGC1a acetyl inh: inhibitors of PGC1a acetylation signal, primary screen, cell-based, U2OS, AlphaScreen, inhibitor mode. inhibition, % at 15.6 µM. AlphaScreen anti-acetyl-lysine; with virally co-expressed GCN5 acetyltransferase. AID 651687, 2012. 350,000 compounds, 0.17% hits;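 active = every replicate shows inhibition of at least 40%; inconclusive = mean inhibition at least 40% but some replicate below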;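 note: 0% = neutral control wells and 100% = positive control wells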
# INS-1E GSIS act: GLuc luminescence reporter in INS-1E cells, primary screen for activators of glucose-dependent secretion of insulin; INS-1E GLuc reporter insulin secretion, 2-3 h; activation, % at 16.6 µM; 370,000 compounds, 0.61% hits;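 active = lowest replicate activation of at least 40%, so every replicate reaches that level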;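 note: 0% = median of neutral control wells and 100% = median of IBMX positive control wells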
# DENV2 CPE rescue: inhibitors of DENV2 cytopathic effect, primary screen, cell-based, plate reader, single concentration. CPE inhibition, % at 9.99 µM. 350,000 compounds, 1.7% hits. DENV2-infected cells, cytopathic effect rescue; in the data active = CPE inhibition above about 20%, passing the limit was not always enough; inconclusive = no clear call, values can overlap the other calls; tested in BHK-21 cells;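 note: 0% = median of neutral control wells and 100% = median of positive control wells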
# ERAP1 inh: human ERAP1 aminopeptidase inhibitors, primary screen, biochemical, single point, plate reader. Endoplasmic reticulum aminopeptidase 1 (Homo sapiens), Q9NZ08. recombinant ERAP1, Leu-AMC fluorescence, 60 min. inhibition, % at 10.7 µM. 340,000 compounds, 0.15% hits. AID 652197, 2013;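 active = mean replicate inhibition of at least 30%, or all replicates individually reaching that 30% level; inactive = mean below 30% and not every replicate reaching it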;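 note: 0% = neutral control wells and 100% = L-leucinethiol positive control wells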
# Target sequence (Q9NZ08 whole entry, looked up): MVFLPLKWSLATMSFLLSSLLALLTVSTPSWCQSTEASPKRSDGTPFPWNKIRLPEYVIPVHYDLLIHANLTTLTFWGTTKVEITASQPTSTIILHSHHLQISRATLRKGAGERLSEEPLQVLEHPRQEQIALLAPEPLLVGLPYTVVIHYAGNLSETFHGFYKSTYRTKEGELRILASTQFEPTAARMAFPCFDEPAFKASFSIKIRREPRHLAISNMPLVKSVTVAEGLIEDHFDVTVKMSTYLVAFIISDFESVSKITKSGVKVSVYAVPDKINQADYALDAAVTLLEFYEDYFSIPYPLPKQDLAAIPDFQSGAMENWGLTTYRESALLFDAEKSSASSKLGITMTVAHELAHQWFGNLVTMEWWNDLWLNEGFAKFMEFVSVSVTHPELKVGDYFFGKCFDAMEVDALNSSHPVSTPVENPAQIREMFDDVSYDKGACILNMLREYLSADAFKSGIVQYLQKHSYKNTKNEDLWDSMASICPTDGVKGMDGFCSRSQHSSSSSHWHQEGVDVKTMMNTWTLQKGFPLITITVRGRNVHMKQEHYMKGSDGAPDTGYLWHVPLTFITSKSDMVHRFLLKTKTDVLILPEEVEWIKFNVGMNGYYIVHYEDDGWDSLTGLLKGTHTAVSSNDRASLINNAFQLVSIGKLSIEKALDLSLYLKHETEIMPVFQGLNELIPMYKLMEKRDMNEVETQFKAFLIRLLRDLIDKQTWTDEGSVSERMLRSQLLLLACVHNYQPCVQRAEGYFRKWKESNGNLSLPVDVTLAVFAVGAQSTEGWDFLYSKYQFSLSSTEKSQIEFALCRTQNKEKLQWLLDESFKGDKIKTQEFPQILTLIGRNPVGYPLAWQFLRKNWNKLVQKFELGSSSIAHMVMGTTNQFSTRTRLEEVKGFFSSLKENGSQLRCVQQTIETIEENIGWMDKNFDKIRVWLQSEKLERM
# Ecoli rRNA inh: reduced GFP signal of wild-type E. coli, primary screen, bacterial rRNA inhibitor project, GFP/RFP fluorescence, OD600, single point; AID 720706, 2013; GFP signal change (wild-type ribosome), % (test concentration not listed); E. coli WT GFP vs humanized-ribosome RFP mutants, 24 h; active compounds read low; DMSO median 0, no signal -100; 350,000 compounds, 1.6% hits;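 active = significant combined selectivity score with lowered wild-type GFP, culture density cut under 30%, mutant RFP and density less affected; inactive = any of these conditions unmet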
# CaV13 FRET inh: Disruptors of the CACNA1D IQ motif to Ca2+-dependent inactivation inhibitor domain association, primary screening, Förster resonance energy transfer in intact living …. inhibition, % at 12.3 µM. HEK cells, CFP/YFP FRET ICDI-IQ, plate reader, 10 min; percent FRET-ratio fall versus neutral wells. 340,000 compounds, 0.098% hits. AID 743397;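 active = mean replicate inhibition of at least 30% and at least 1% of replicates passing that level; inconclusive = only one of the two criteria is met; inactive = neither criterion is met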;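 note: 0% = median of the neutral control wells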
# * marks the source's active call; other numbers are inactive results; ? = inconclusive; · = no result shown; ! = a repeat was not active. Only some compounds are listed: those with a hit (about 3.2% of all), similar ones and a draw of the others.
SMILES,PGC1a acetyl inh,INS-1E GSIS act,DENV2 CPE rescue,ERAP1 inh,Ecoli rRNA inh,CaV13 FRET inh
Cn1nc(-c2ccc(Cl)cc2)c2cc(C(=O)N3CCN(c4ccccn4)CC3)sc21,-10,·,·,·,·,·
O=[N+]([O-])c1ccccc1S(=O)(=O)Nc1cccc(-c2ccc3nncn3n2)c1,20,89*,65*,-1,0,-7
Cc1ccc(F)cc1-c1nc(NC(C)C)nc2cc(-c3ccccc3)sc12,·,66*,-7,0,-13,-5
CNc1cc(-c2ccc(OC)c(OC)c2)ncn1,·,37,1,-1,0,-5
Cc1cc(C)cc(N(C(=O)c2nsc(Cl)c2Cl)C(C(=O)NC2CCCC2)c2ccc(O)cc2)c1 (stereo not drawn),·,-15,-3,-1,-1,-5
C[C@H]1CCCCO[C@@H](CN(C)C)[C@@H](C)CN([C@@H](C)CO)C(=O)c2cc(NS(=O)(=O)c3ccc(F)cc3)ccc2O1,0,0,1,-3,3,·
O=C(NCC[C@@H]1CC[C@@H](NS(=O)(=O)c2cccc(F)c2)[C@@H](CO)O1)Nc1cc(F)ccc1F,-15,-15,24*,3,-4,·
Cc1onc(-c2c(Cl)cccc2Cl)c1C(=O)NN1CCCCCC1,-1,6,0,3,-13*,-5
N#C[C@@H]1[C@H](c2ccc(-c3cncnc3)cc2)[C@H](CO)N1C(=O)C1CC1,3,3,2,-2,2,·
N=c1c2c(ncn1CCCO)Oc1ccc3ccccc3c1C2c1ccccc1 (stereo not drawn),4,-32,17,0,-19*,-5
C[C@@H]1CN([C@H](C)CO)C(=O)c2cc(C3=CCCCC3)cnc2O[C@H]1CN(C)C(=O)c1ccc2c(c1)OCO2,-1,-29,54*,-2,-2,·
CCOC(=O)C1CCCN(C(=O)c2ccc3oc(CCc4ccccc4)nc3c2)C1 (stereo not drawn),-1,-1,-7,1,-29*,-6
N#C[C@H]1[C@H](c2ccc(C#Cc3ccc(F)cc3)cc2)[C@H](CO)N1C(=O)C1CC1,-13,9,-5,-1,1,·
N#Cc1cncc(C#Cc2ccccc2)c1,·,28,-2,0,14,-17
CN(C)C(CNC(=O)c1cc(S(=O)(=O)N(C)c2ccccc2)ccc1Cl)c1cccs1 (stereo not drawn),15,-1,-1,4,-35*,-6
CO[C@H]1CN(C)C(=O)c2cc(NC(=O)NC(C)C)ccc2OC[C@@H](C)N(C)C[C@@H]1C,13,10,15,2,-1,·
C[C@@H]1CN([C@H](C)CO)C(=O)c2cccc(NS(=O)(=O)c3ccccc3)c2O[C@@H]1CN(C)C(=O)Nc1ccc(F)cc1,3,-3,34*,0,3,·
Cc1ccc(/C=N/NC(=O)c2ccc(-n3cnnn3)cc2)cc1,-3,10,32*,0,10,-7
COc1ccc(NC(=O)N(C)C[C@@H]2Oc3c(NC(=O)CCCCCC(=O)Nc4ccccc4N)cccc3C(=O)N([C@@H](C)CO)C[C@@H]2C)cc1,-6,13,-4,-3,6,·
Cc1noc(C)c1NC(=O)Nc1ccc2c(c1)C(=O)N([C@H](C)CO)C[C@@H](C)[C@H](CN(C)Cc1ccc(Cl)c(Cl)c1)OCCCC[C@H](C)O2,-3,-11,23*,-4,1,·
O=C(Cn1ccc([N+](=O)[O-])n1)NCC1CCCO1 (stereo not drawn),·,0,27*,-1,-7,-4
CCCSc1ccc(-c2nn(-c3ccccc3)cc2/C=C(/C#N)C(=O)NCCCOC)cc1,6,50*,·,·,·,-3
CCN(C(=O)COC(=O)c1n[nH]c2ccccc12)C1CCS(=O)(=O)C1 (stereo not drawn),·,3,·,6,11,-20
O=C(Nc1ccc2c(c1)OCO2)N1[C@@H]2CNC[C@H]1C2c1ccc(/C=C/c2ccccc2)cc1 (stereo partly drawn),·,-13,79*,-1,-60,·
Cc1[nH]c2ccccc2c1C(=O)CSC(=S)N1CCN(C)CC1,11,·,55*,-2,·,-13
SMILES,PGC1a acetyl inh,INS-1E GSIS act,DENV2 CPE rescue,ERAP1 inh,Ecoli rRNA inh,CaV13 FRET inh
OC(c1ccc(F)c(F)c1)c1nc(-c2ccccc2)cs1 (stereo not drawn),14,·,7,2,-70,-5
Cc1ccc(NC(=O)CNC(=O)c2ccc(OC(F)F)cc2)cc1S(=O)(=O)N1CCCCCC1,·,-45,9,-6,-23*,-6
C[C@H](CO)N1C[C@H](C)[C@@H](CN(C)C)Oc2c(NC(=O)c3cnccn3)cccc2C1=O,2,9,30*,1,-2,·
CCN(CC)CCN(C(=O)c1ccc(Br)s1)c1nc2cc3c(cc2s1)OCO3,·,9,3,0,3,13
CCC1CCCCN1S(=O)(=O)c1ccc(NC(=O)c2ccncc2)cc1 (stereo not drawn),·,-44,1,-2,-5,·
COCC(=O)Nc1ccc2c(c1)C(=O)N(C)C[C@H](OC)[C@H](C)CN[C@H](C)CO2,11,3,·,·,4,·
COc1ccc(N(CC(=O)Nc2ccc(OC)cc2OC)S(=O)(=O)c2ccccc2)cc1,-17,-3,2,-1,-11,-5
Nc1c(C(=O)NCc2ccccc2)c2nc3ccccc3nc2n1CCCN1CCOCC1,·,10,-3,-24,0,76*
Cc1noc(C)c1NC(=O)Nc1ccc2c(c1)C(=O)N([C@H](C)CO)C[C@H](C)[C@H](CN(C)Cc1ccc(C(=O)Nc3ccccc3N)cc1)O2,1,23,22*,-1,1,·
Cc1cc(C(=O)Nc2cccc3c2O[C@H](CN(C)C(=O)Nc2cccc4ccccc24)[C@H](C)CN([C@H](C)CO)C3=O)n(C)n1,-5,10,7,-2,-8,·
CCCN1[C@@H]2c3ccc(-c4ccccc4OC)c(=O)n3C[C@@H]2[C@@H](CO)[C@@H]1C(=O)Nc1nccs1,·,-8,1,-1,-4,·
O=C(N/N=C/C=C/c1ccc2c(c1)OCO2)c1ccc([N+](=O)[O-])cc1,4,74*,·,·,·,-4
C[C@@H]1CCCCO[C@@H](CN(C)Cc2ccc(Cl)c(Cl)c2)[C@@H](C)CN([C@H](C)CO)C(=O)c2cc(NC(=O)Nc3ccccc3)ccc2O1,9,17,-12,-2,10,-10
